This passage reports growth results from PubChem BioAssay (NCI).

About 83,000 compounds went through this panel and 20% of them were active in at least one assay; those are over-represented in the sample as a whole.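 Method: cells in 96-well plates; compound added at one concentration; 48 h incubation; percent growth measured; values under 10 scored active.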 A number with no mark means an inactive call. Active and inactive are the calls of the source.

The test has as its system HL-60(TB) leukemia. The experiment in a line: NCI-60 one-dose screen, 48 h (100 = growth as untreated, 0 = no growth, -100 = all killed). As to conditions: 10 µM unless noted.
Regarding `Cc1cc2c(cc1Cl)C(=O)/C(=C/c1ccc(F)cc1)O2`, the growth was 101%.
In the case of `CC1(C)CC[C@]2(C(=O)O)CC[C@]3(C)C(=CCC4[C@@]5(C)C[C@@H](O)[C@@H]6OC(c7ccc(F)cc7)OC[C@@]6(C)C5CC[C@]43C)C2C1` (some centres not stated) it was 3.11% (active); in that of `COc1c(F)ccc(C(=O)Nc2ccc3nc(NC(=O)C4CCCN(S(=O)(=O)c5ccc(Br)s5)C4)sc3c2)c1F` (configuration not stated), 80.6%; in that of `CCCCCCCCCCCCCCCCCCCC(=O)NCCc1c[nH]c2ccc(OC(=O)CCCC(=O)OCCOOCCOOCCOOCCOOCCOOCCOOCCOOCCOOCCOOCCOOCCOOCCOC)cc12`, -29.3% (active).
`N#Cc1c(NC(=O)N2CCOCC2)n(-c2ccc(OC(F)(F)F)cc2)c2cc(F)ccc12`: the growth was 91.2%.
As to `O=C(Nc1nc2ccccc2s1)Nc1ccccc1Cl`, the growth is 97.4%.
In the case of `O=C(c1cc2cc(OCCCN3CCC3)ccc2[nH]1)N1C[C@@H](CCl)c2c1cc(OCc1ccccc1)c1ccccc21` it was -33.7% (active).
In the case of `COC(=O)c1cc(C(=O)C(F)(F)F)n2c3ccccc3c3ccccc3c12`, the growth is 99.5%.
For `CNS(=O)(=O)c1ccc(Nc2ccc(C(F)(F)F)cc2)c(-c2cn(C)cn2)c1`, the growth is 48%.
In the case of `COc1ccc2c(c1)c(-c1cc(N)n3nc(-c4cn(C)c5ccccc45)cc3n1)cn2C` it was -33.1% (active).
`O=C1Nc2ccc(Cl)cc2/C1=C/c1cccc(OCc2ccccc2)c1`: the growth is 8.8% (active).
In the case of `COc1ccc2[nH]c(=O)c(CSc3ccc(Nc4nccc(-c5ccc(Cl)cc5)n4)cc3)cc2c1` it was 86.1%; in that of `NS(=O)(=O)c1ccc(NC(=O)CSc2ccc(-c3ccc(Cl)cc3)nn2)c(Br)c1`, 98%.
In the case of `C#CCOc1cc(N(CC)CC)ccc1C(C(=O)NC(C)(C)C)N(C(=O)C1CCc2cc(F)ccc2O1)c1ccccc1Br` (configuration not stated) it was 21.7%; in that of `CC(C)CSc1nc(NCCc2c[nH]c3ccccc23)c(C#N)c(-c2ccc(Cl)cc2)n1`, 47.5%.
In the case of `Cc1ccc(C(SCCNCc2cc(N(C)C)ccn2)(c2ccccc2)c2ccccc2)cc1` it was -40.9% (active).
For `COc1c(F)ccc(C(=O)Nc2ccc3nc(NC(=O)C4CCCN(S(=O)(=O)c5ccc(Cl)cc5)C4)sc3c2)c1F` (configuration not stated), the growth is 83.4%.
Turning to `Clc1ccc2c(NCCNC34CC5CC(CC(C5)C3)C4)ccnc2c1`, the growth was -53.1% (active).
On to `O=C1Nc2cc(-c3ccc(NS(=O)(=O)c4ccc(C(F)(F)F)cc4)cc3)ccc2/C1=C/c1ccc[nH]1`, for which the growth was 1.77% (active).
In the case of `COc1cc(/C=N/NC(=O)c2ccc(OCc3nc4ccc(Cl)cc4[nH]3)cc2)cc(OC)c1OC` it was 28.2%; in that of `N/C(=N\N=C\c1ccc([N+](=O)[O-])cc1)c1c(N)nc(=S)[nH]c1-c1ccc(Cl)cc1Cl`, 103%.
In the case of `CC(=O)OC[C@@]1(C)C2CC[C@]3(C)C(CC=C4C5CC(C)(C)CC[C@]5(C(=O)Nc5ccc(F)cc5)CC[C@]43C)[C@@]2(C)C[C@@H](OC(C)=O)[C@@H]1OC(C)=O` (some centres not stated) it was 27.9%; in that of `C#CCOc1ccc(/C=N/Nc2nc(-c3cc4cc(OC)ccc4oc3=O)cs2)cc1OC`, 76.1%; in that of `COc1cc(CNC(=O)C[C@H](C)CCC=C(C)C)ccc1OCc1cn(-c2ccccc2F)nn1`, 91.5%.
For the compound `NS(=O)(=O)c1ccc(CCNC(=O)CSc2ccc(-c3ccc(Br)cc3)nn2)cc1`, the growth was 55.4%.
In the case of `COc1cncc(-c2ccc3ncnc(N4CCc5ccc(Cl)cc54)c3c2)c1` it was -33.4% (active).
Take `COc1ccc(CN2[C@@H](C(=O)NCc3ccc(C(=O)NO)cc3)Cc3c([nH]c4ccccc34)[C@@H]2C2CC2)cc1`: the growth is -8.06% (active).
